pPAFAH FP inh: inhibitors of human plasma PAF acetylhydrolase (pPAFAH). inhibition, % at 3.39 µM. 330,000 tested, 1.5% active. recombinant pPAFAH, FP-rhodamine probe fluorescence polarization. Q13093;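 active = inhibition above the mean inhibition across the screen plus 3 SD, cut at about 25% in these data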;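 note: inhibitors block binding of the rhodamine activity-based probe so polarization drops; 0% = enzyme with DMSO and 100% = wells lacking pPAFAH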
PKA-R1A activ: activators of PKA-R1A complex; activation, % at 11.4 µM; AID 504707; 340,000 tested, 0.083% active; PKA-R1A dissociation, Cy5-IP20 fluorescence polarization; scaled: DMSO 0%, 113 µM cGMP 100%; P00514+P68181;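 active = percent activation above the mean of all tested compounds plus 3 SD, cut at about 19% in these data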;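 note: higher means more PKAc released from R1A so a rise in polarization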
PKA-R2B act: activates the human PKA-R2B holoenzyme complex | 340,000 tested, 0.079% active | activation, % at 11.4 µM | AID 504700 | P22694+P31323 | PKA-R2B holoenzyme dissociation, Cy5-IP20 fluorescence polarization; R2B truncated from residue 108, S112A mutant; 0% DMSO only, 100% 113 µM cGMP;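 active = activation above a cutoff set at the mean over all compounds plus 3 SD, cut at about 18% in these data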;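 note: higher means more holoenzyme dissociation and a rise in polarization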
PAFAH1B3 FP inh: blocks human PAF acetylhydrolase 1B catalytic subunit 3 | Q15102 | recombinant PAFAH1B3, FP-rhodamine probe, fluorescence polarization | inhibition, % at 3.39 µM | 340,000 tested, 0.28% active;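 active = inhibition above the screen-wide average of all tested compounds plus 3 SD, cut at about 25% in these data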;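 note: 0% = enzyme with DMSO only and 100% = wells lacking PAFAH1B3 protein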
Target sequence (Q15102 whole entry, looked up): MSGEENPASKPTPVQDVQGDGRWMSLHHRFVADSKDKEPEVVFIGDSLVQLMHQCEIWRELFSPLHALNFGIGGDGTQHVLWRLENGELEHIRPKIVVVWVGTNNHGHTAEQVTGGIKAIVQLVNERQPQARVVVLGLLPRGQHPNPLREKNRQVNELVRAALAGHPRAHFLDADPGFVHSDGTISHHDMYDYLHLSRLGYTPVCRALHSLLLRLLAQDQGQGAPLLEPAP
PAFAH1B2 inh: inhibitors of human PAFAH1B2; recombinant PAFAH1B2, FP-rhodamine activity probe, fluorescence polarization; inhibition, % at 3.39 µM; 340,000 tested, 1.2% active; AID 492953;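 active = inhibition above the mean of all tested compounds plus 3 SD, cut at about 24% in these data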;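 note: 0% = enzyme with DMSO and 100% = wells lacking PAFAH1B2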
Target sequence (P68402 whole entry, looked up): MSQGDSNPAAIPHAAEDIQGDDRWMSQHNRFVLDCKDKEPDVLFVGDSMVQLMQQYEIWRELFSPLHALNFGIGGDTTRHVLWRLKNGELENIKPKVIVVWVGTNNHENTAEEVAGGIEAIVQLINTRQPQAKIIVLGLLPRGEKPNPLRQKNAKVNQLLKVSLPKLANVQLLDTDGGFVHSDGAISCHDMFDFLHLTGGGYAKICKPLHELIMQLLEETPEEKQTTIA
PAFAH2 FP inh: PAFAH2 (human) inhibition; recombinant PAFAH2, FP-rhodamine activity probe, fluorescence polarization; inhibition, % at 3.39 µM; 340,000 tested, 0.99% active; AID 492956;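 active = inhibition above the mean over all tested compounds plus 3 SD, cut at about 30% in these data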;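 note: inhibitors block probe labeling of enzyme so polarization drops; 0% = enzyme with DMSO and 100% = wells lacking PAFAH2 protein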
pPAFAH confirm: confirmation of human plasma PAF acetylhydrolase (pPAFAH) inhibitors. 2,300 tested, 72% active. recombinant pPAFAH, FP-Rh probe fluorescence polarization. inhibition, % at 3.39 µM. shares compounds with pPAFAH FP inh;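 active = mean inhibition of the triplicate above the hit cutoff set for the earlier primary screen, cut at about 25% in these data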;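 note: 0% = enzyme with DMSO and 100% = wells lacking pPAFAH enzyme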
Active calls of the source: *; . = no result given. Most compounds without a hit are left out; they make up all but 2.6% or so of the library.

SMILES | pPAFAH FP inh | PKA-R1A activ | PKA-R2B act | PAFAH1B3 FP inh | PAFAH1B2 inh | PAFAH2 FP inh | pPAFAH confirm
CCc1ccc(NC(=O)Nc2ccc3c(c2)N(C)C(=O)CS3)cc1 | 37* | 4 | -8 | 5 | 0 | -2 | 24
Cc1cc(NC(=O)c2cc3cccc([N+](=O)[O-])c3[nH]2)ccc1F | 19 | -4 | 8 | 10 | 13 | -2 | .
CCCCCCCc1nn2c(=O)cc(O)nc2s1 | 47* | -10 | 5 | 2 | 9 | -3 | 10
O=[N+]([O-])c1cc(-c2nnc(-c3ccccc3)o2)ccc1Oc1ccc(Cl)cc1 | 1 | 13 | -6 | 6 | -1 | -5 | .
COc1ccc(C(C(=O)NC2CCCC2)N(C(=O)c2ccco2)c2cc3c(cc2C(C)=O)OCO3)cc1 (configuration not stated) | -4 | -5 | -7 | -1 | -8 | 6 | .
CCC(=Nc1ccc(N)cc1)C1=C(O)C(C(=O)OC)C(C)(C)CC1=O (configuration not stated) | 58* | 4 | -12 | 12 | -2 | 9 | 1
CCCCN1C(=O)C(CC(=O)NC2CC2)CC(C(=O)N2CCOCC2)=C1C (configuration not stated) | . | -3 | 4 | . | . | . | .
CCc1noc(C)c1C(=O)OCC(=O)NCc1ccccc1 | 2 | -6 | -2 | 5 | 7 | -2 | .
COc1cc(C2C(C#N)=C(N)OC3=C2C(=O)CCC3)c([N+](=O)[O-])cc1OC (configuration not stated) | 38* | -7 | 2 | 27* | 12 | 26 | 11
COc1cccc(/C=C2/Sc3ccc(C(=O)NCCCN4CCCC4)cc3NC2=O)c1 | 11 | 2 | 6 | 9 | -1 | 0 | .
CC1CC(C)CN(CCCNC(=O)C2CCN(c3nnc(-n4cccc4)s3)CC2)C1 (configuration not stated) | -8 | 10 | -7 | -1 | 2 | 5 | .
O=C1NC(=S)/C(=C\c2ccc(-c3ccccc3Cl)o2)S1 | 70* | -8 | -6 | 24 | 9 | 41* | 79*
COc1ccc(CNC(=O)C2CCCN2C(=O)Nc2cccc(Cl)c2)cc1 (configuration not stated) | . | -12 | 3 | . | . | . | .
c1coc(-c2nc(-c3ccco3)c(-c3ccco3)nc2-c2ccco2)c1 | 100* | 15 | 3 | 47* | 45* | 73* | 43*
N#Cc1c(SCC(=O)Nc2cccc(C(F)(F)F)c2)sc2c(O)cc(=O)[nH]c12 | 40* | -13 | 0 | 13 | 11 | 18 | 11
CC(C)=CCc1c2c(c(O)c3c(=O)c4c(oc13)-c1cc(O)c(O)cc1OC4C=C(C)C)C=CC(C)(C)O2 (configuration not stated) | 37* | . | . | . | . | . | 52*
Cc1cc(C)n2[nH]c(=O)c(N=Nc3ccc(S(N)(=O)=O)cc3)c2n1 | 2 | -14 | -5 | 1 | 4 | 0 | .
CC(NC(=O)COC(=O)c1ccc2ccccc2n1)C1CC2CCC1C2 (configuration not stated) | 23 | -8 | -4 | 9 | -1 | 5 | .
COc1ccccc1N1C(=O)c2ccc(C(=O)Nc3nccs3)cc2C1=O | 43* | . | . | . | . | . | 1
CC(=O)[C@@]1(O)[C@H](C)CC2C3CC=C4CC(OP(=O)(O)O)CC[C@]4(C)C3CC[C@@]21C (some centres not stated) | -6 | 1 | 3 | 5 | 5 | 4 | .
O=C(O)c1ccc(-n2cccc2/C=N\NC(=O)c2cc3cc(Br)ccc3o2)cc1 | 48* | 3 | -2 | 12 | 3 | 26 | 25*
Cc1ccc(C(=O)O)cc1N1C(=O)c2cccc3c([N+](=O)[O-])ccc(c23)C1=O | 36* | -2 | -12 | 41* | 15 | 36* | 9
O=C(C1CCN(S(=O)(=O)c2ccc(-n3cnnn3)cc2)CC1)N1CCCCC1 | 5 | 4 | -7 | -5 | -2 | 5 | .
CCN(CC)S(=O)(=O)c1cccc(NC(=O)COC(=O)C2COc3ccccc3O2)c1 (configuration not stated) | 10 | -9 | -6 | 0 | 4 | 2 | .
C=CCn1c(SC(C)C(=O)Nc2ccc(Cl)cn2)nnc1C1CC1 (configuration not stated) | -6 | 0 | -12 | -5 | -2 | -5 | .
SMILES | pPAFAH FP inh | PKA-R1A activ | PKA-R2B act | PAFAH1B3 FP inh | PAFAH1B2 inh | PAFAH2 FP inh | pPAFAH confirm
CC(=O)c1sc2nc(-c3cccs3)ccc2c1N | 4 | -5 | -1 | 7 | 8 | 5 | .
CC(CC1CC(C)(C)OC1=O)C(=O)Nc1nncs1 (configuration not stated) | 4 | 4 | -12 | 6 | -1 | -3 | .
CCSc1nnc(NC(=O)CSc2sc3c(O)cc(=O)[nH]c3c2C#N)s1 | 39* | -7 | -6 | 17 | 29* | 50* | 35*
CCCC(=O)OCCNc1cc(SCc2ccco2)c2nonc2c1[N+](=O)[O-] | 78* | 4 | -1 | 5 | 4 | 7 | 5
Cc1c(CCC(=O)NC2CC2)c(=O)oc2cc(O)ccc12 | 0 | 5 | -3 | 4 | 4 | -1 | .
O=C(COC(=O)C1CCC1)Nc1cccc(S(=O)(=O)N2CCOCC2)c1 | -2 | -16 | -11 | -3 | 3 | 10 | .
O=c1cc(-c2ccccc2Cl)oc2c(NS(=O)(=O)c3cc(Cl)cc(Cl)c3O)ccc(O)c12 | 41* | 12 | 5 | 14 | 13 | 12 | 78*
Cc1cc(C(=O)CSc2nnc(N)s2)c(C)n1CCc1ccc(F)cc1 | 13 | 2 | 1 | 12 | 10 | 3 | .
COc1ccc(-c2cc(C(=O)OCC(=O)N3CCCCC3)c3ccccc3n2)cc1OC | 2 | 2 | -2 | 5 | 0 | 7 | .
CCOC(=O)/C(C#N)=C/Nc1ccccc1NS(=O)(=O)c1cccc(C(C)=O)c1 | 35* | 15 | 8 | 5 | -2 | 1 | 9
N#C/C(=C(/O)c1ccc2c(c1)OCO2)c1nc2cc(C(F)(F)F)ccc2s1 | 38* | -8 | 1 | 11 | 89* | 19 | 60*
Nc1ccc(O)cc1C(=O)OCC(=O)c1ccc(C2CCCCC2)cc1 | 51* | 7 | 2 | 5 | 6 | 12 | 26*
O=C1c2cc(Br)ccc2N(Cc2ccc(Br)cc2)S(=O)(=O)C1c1cc(Cl)c(Cl)cc1[N+](=O)[O-] (configuration not stated) | 45* | -2 | -18 | 20 | 44* | 54* | 55*
COc1cccc2[nH]c3ccccc3c(=O)c12 | 1 | 0 | -8 | 7 | -2 | 0 | .
C/C(=N\NC(=O)c1cc2ccccc2cc1O)c1ccc2c(c1)OCO2 | 55* | -7 | 7 | -2 | 7 | 9 | 6
Cc1ccc(C(=O)CSc2nnc(-c3c[nH]c4ccccc34)o2)cc1 | 48* | 0 | 3 | 6 | 1 | 1 | 3
